The results in this text go back to PubChem BioAssay AID489043 (National Center for Advancing Translational Sciences (NCATS), 2010).

Inconclusive results are not listed. Where a call stands in place of a potency, no number is given. Activity calls are given as the source filed them. Calls follow the shape of the dose curve; as a rule, active = well fitted activation curve with a large enough effect; inconclusive = small, poorly fitted or top-dose-only effect; inactive = flat fitted curve, though single readings scatter.
Potency is read from the fitted curve at half-maximal effect.

Relaxin receptor 2 (Homo sapiens), sequence (Q8WXD0 whole entry, looked up): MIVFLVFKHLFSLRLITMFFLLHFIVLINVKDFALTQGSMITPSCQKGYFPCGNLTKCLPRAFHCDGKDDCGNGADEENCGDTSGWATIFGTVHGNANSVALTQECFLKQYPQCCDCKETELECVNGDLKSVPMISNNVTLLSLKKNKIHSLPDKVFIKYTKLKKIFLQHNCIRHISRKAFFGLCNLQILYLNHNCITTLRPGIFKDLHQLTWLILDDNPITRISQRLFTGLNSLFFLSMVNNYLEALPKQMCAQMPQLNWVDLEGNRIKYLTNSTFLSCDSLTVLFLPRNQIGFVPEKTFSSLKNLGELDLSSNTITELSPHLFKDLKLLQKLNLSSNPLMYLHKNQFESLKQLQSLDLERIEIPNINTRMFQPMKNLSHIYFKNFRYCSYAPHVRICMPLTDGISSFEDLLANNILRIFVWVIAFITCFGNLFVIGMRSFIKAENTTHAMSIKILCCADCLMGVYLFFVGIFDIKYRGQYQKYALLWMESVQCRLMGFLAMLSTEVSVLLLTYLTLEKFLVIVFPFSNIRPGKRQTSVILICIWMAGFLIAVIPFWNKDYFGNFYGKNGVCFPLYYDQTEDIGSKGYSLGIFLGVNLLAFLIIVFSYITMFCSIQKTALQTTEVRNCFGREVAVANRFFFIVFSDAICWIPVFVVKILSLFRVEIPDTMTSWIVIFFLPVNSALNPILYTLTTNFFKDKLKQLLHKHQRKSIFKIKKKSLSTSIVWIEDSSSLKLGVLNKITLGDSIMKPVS

The assay has as its target Relaxin receptor 2 (Homo sapiens) (UniProt Q8WXD0). The assay is described as follows: qHTS Assay for Agonists of the Relaxin Receptor RXFP1: RXFP2 Hit Validation. Also: nearly all actives have a fitted effect of over 65% in size. The following applies: HEK293 RXFP2 cAMP TR-FRET, 30 min; series mostly up to 115 µM. In short, it runs like this:
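TR-FRET cAMP read-out in lysed HEK293 RXFP2 cells, normalized to buffer (basal) and 29 nM porcine relaxin (100%). Compounds 30 min, 37C, with Ro 20174 present. EC50 via standard Hill equation.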
On the technique in general: In qHTS, concentration-response curves come from the screen itself.
As to `O=C(OCc1nc2ccsc2c(=O)[nH]1)c1cccc(S(=O)(=O)N2CCOCC2)c1`, the Potency is 34.6 µM (active). With `Cc1cc(Br)c2nc3c(c(C(=O)O)c2c1)CCCCC3`, the Potency is 1.94 µM (active). Then `CC(NC(=O)c1ccccc1NC(=O)c1ccco1)C(=O)O` (stereo unspecified), with “inactive”; and `CCN(CC)S(=O)(=O)c1ccc(C)c(NC(=O)Cn2cnc3cc([N+](=O)[O-])ccc3c2=O)c1`, with 30.9 µM (active). Next, `CN(C)CCCn1c(SCC(=O)Nc2nc(-c3cccc(Br)c3)cs2)nc2ccccc2c1=O`: “inactive”; `CC(C)C(=O)Nc1ccc(Nc2ccccc2)cc1`: “inactive”; `CCn1c(SCC(=O)Nc2ccc(NC(C)=O)cc2)nc2c1c(=O)n(C)c(=O)n2C`: 27.5 µM (active). Then `COc1ccc(OC)c(NC(=O)CSc2ccc3nnc(-c4cccnc4)n3n2)c1`, with “inactive”.

Take `CC1CCCCN1C(=O)c1ccccc1NC(=O)c1ccco1` (stereo unspecified): the Potency entry is “inactive”. Next, `Cc1cc(C)c(NC(=O)CS(=O)CC(=O)Nc2ccc(F)cc2F)c(C)c1` (stereo unspecified): “inactive”; `Nc1cc2ccncc2c2ccccc12`: “inactive”; `O=C(Nc1ccccc1C(=O)Nc1ccccc1)c1ccco1`: “inactive”. For `CN(C)c1ccc2nc3c(=O)[nH]c(=O)nc-3n(CC(O)C(O)C(O)CO)c2c1` (stereo unspecified), the Potency result is “inactive”. As for `CCN(c1ccccc1)S(=O)(=O)c1ccc(OC)c(NC(=O)C2CC(=O)N(Cc3ccccc3)C2)c1` (stereo unspecified), the Potency result was “inactive”. On to `Cc1ccc2cc(CN(C(=O)c3cccs3)c3ccccc3)c(=O)[nH]c2c1`, for which the Potency result was “inactive”. As to `CC[n+]1ccc(/C=C/c2ccc(N(C)C)cc2)c2ccccc21`, the Potency entry is “inactive”. Then `O=C1CN(c2nc3ccccc3n3cnnc23)CC(=O)N1CCc1ccccc1`, with “inactive”.

On to `Cc1cccn2c(=O)c(/C=C3\SC(=S)NC3=O)c(NCCCN3CCOCC3)nc12`, for which the Potency was 4.35 µM (active). Next, `CC1(C)Cc2c(sc3ncnc(NN)c23)CO1`: “inactive”.

Consider `COc1ccc(CC(=O)N/N=C/c2cccnc2)cc1OC`, for which the Potency result was “inactive”. Next, `O=C(O)CNC(=O)c1ccccc1NC(=O)c1ccco1`: “inactive”; `Cc1cc(NC(=O)CSc2ncnc3c2cnn3-c2cccc(Cl)c2)no1`: “inactive”.

With `CCn1c(=O)c2cc(C(=O)Nc3cccc(C(C)=O)c3)sc2c2ccccc21`, the Potency result is “inactive”. `CN1C(=O)c2ccc(C(=O)Nc3ccc(Br)cn3)cc2C1=O`: the Potency was 21.8 µM (active). Next, `O=C(O)c1ccc(N2C(=O)c3cccc4c(C(=O)O)ccc(c34)C2=O)cc1`: 47.3 µM (active). Then `CCCN(CCC)S(=O)(=O)c1cc(CN2C(=O)c3cccnc3C2=O)ccc1OC`, with 24.5 µM (active). Next, `O=C(Nc1ccccc1C(=O)NCCc1ccc(O)cc1)c1ccco1`: “inactive”.

On to `Nc1c(S(=O)(=O)O)cc(NC(=O)c2ccccc2)c2c1C(=O)c1ccccc1C2=O`, for which the Potency entry is “inactive”. Next, `Cc1ccc(-c2ccc3nnc(SCC(=O)NCC4CCCO4)n3n2)cc1` (stereo unspecified): “inactive”; `O=C(Nc1ccccc1C(=O)NCc1ccc(Cl)cc1)c1ccco1`: “inactive”; `Cn1c(N)c(C(=O)CSc2nnc(NC3CCCCC3)s2)c(=O)n(C)c1=O`: “inactive”.
